Experimental data as given in PubChem BioAssay (NCATS).
Inconclusive results are not listed. A call without a number means that no potency is given here. A number with no mark means an inactive call. Calls of active or inactive are those of the source. Calls follow the shape of the dose curve; as a rule, active = well fitted activation curve with a large enough effect; inconclusive = small, poorly fitted or top-dose-only effect, or another doubt; inactive = no such curve, though single readings can be large or run the other way.

target: Rap guanine nucleotide exchange factor 3 (Homo sapiens) (UniProt O95398); test: Counterscreen qHTS for agonist of cAMP-regulated guanine nucleotide exchange factor 3 (EPAC1) (AID 1645889); conditions: EPAC1 Rap1B-BODIPY-GDP exchange, fluorescence; series mostly up to 154 µM; also: nearly all actives have a fitted effect of over 40% in size
Summary of the method: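 Measured: fluorescence of BODIPY-GDP bound to Rap1B, which falls as exchange proceeds. Conditions include 50 uM competing GDP, 5 and 30 min reads, and a later cAMP challenge for antagonist detection.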
Potency is read from the fitted curve at half-maximal effect.

Row | SMILES | Potency | activation
1 | O=C(CC1Sc2ccccc2NC1=O)OCc1cc(=O)oc2cc(O)ccc12 (stereo not given) | inactive | 
2 | O=C(NCCC1CCCCN1S(=O)(=O)c1ccc(Cl)cc1)C(=O)NCc1ccco1 (stereo not given) | 89.1 µM (active) | 
3 | Cc1cc2ccccn2c1C(=O)c1ccccc1Br | 25.1 µM (active) | 
4 | COc1cccc(C2=NN(C(=O)c3ccco3)C(c3ccco3)C2)c1 (stereo not given) | inactive | 
5 | O=C(NCc1ccc(OC(F)(F)F)cc1)c1cccc2c1C(=O)c1ccc(N3CCCC3)cc1S2(=O)=O |  | 20% [at 30.8 µM]
6 | CN1/C(=C\C=C2/C(=O)Oc3ccccc3C2=O)C(C)(C)c2ccccc21 | 20 µM (active) | 
7 | COc1ccc(C(NCC(=O)NC(C)c2ccc(Cl)cc2)c2ccccc2)cc1 (stereo not given) | inactive | 
8 | COc1ccc(C2CC(c3cccs3)=NN2c2ccc(C=O)cc2)cc1 (stereo not given) | 44.7 µM (active) | 
9 | Cc1ccnc(NCc2cccc3ccccc23)c1 | inactive | 
10 | COc1ccc(/C=N/n2cnc3c([nH]c4ccc(F)cc43)c2=O)cc1CN1CCCC1 | inactive | 
11 | CCOC(=O)c1sc(NC(=O)CN2C(=O)NC3(CC(C)CC(C)(C)C3)C2=O)cc1C (stereo not given) | 89.1 µM (active) | 
12 | COc1ccc(C(=O)Nc2ccccc2C(=O)O)cc1NC(=O)C(c1ccccc1)c1ccccc1 | 112 µM (active) | 
13 | COc1ccc(-c2n[nH]c(C)c2-c2ccccc2OC)c(O)c1 | inactive | 
14 | Cc1c(CCC(=O)O)c(=O)oc2c(C)c3occ(-c4ccc(Br)cc4)c3cc12 | inactive | 
15 | CN(C)/C=C/c1onc(-c2c(Cl)cccc2Cl)c1C#N | inactive | 
